Screening data: PubChem BioAssay, several laboratories
tim10-1 inh: growth inhibitors of tim10-1 mutant yeast | 330,000 tested, 2.2% active | S. cerevisiae tim10-1 ts strain growth, BacTiter-Glo, 24 h | inhibition, % at 20 µM;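 active = inhibition of at least 40%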;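 also: mutant grown at 25 °C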
SUMO Mot1 rescue: blocks SUMOylation pathway, rescuing yeast Mot1-301 growth; growth rescue, % at 18.8 µM; AID 2716; S. cerevisiae Mot1-301 growth rescue, ATP luminescence, 38.5C; percent above DMSO median, 100 means doubled; 320,000 tested, 1% active;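 active = every valid replicate shows activation above 250% relative to neutral control wells; inactive = the rest, any valid replicate at or below 250%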
TIM10 inh: TIM10 yeast growth inhibition | 330,000 tested, 1.4% active | inhibition, % at 10 µM | S. cerevisiae TIM10 strain growth, BacTiter-Glo luminescence, 24 h;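 active = inhibition of 40% or more at the single tested concentration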;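 also: wild-type TIM10 isogenic control strain grown at permissive 25 °C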
PfHsp90 yeast 2: inhibits growth of yeast expressing Plasmodium falciparum Hsp90. 310,000 tested, 0.32% active. AID 504621. S. cerevisiae expressing PfHsp90, BacTiter-Glo ATP, 48 h; yeast lacking PDR1 and PDR3 efflux regulators. inhibition, % at 9.4 µM;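 active = every replicate shows inhibition above about 80%, whatever the replicate mean, limit read from the data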
tim23-1 inh: inhibits growth of tim23-1 mutant yeast; S. cerevisiae tim23-1 growth, BacTiter-Glo luminescence, 24 h; inhibition, % at 20 µM; 330,000 tested, 1.3% active; AID 463212;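 active = growth inhibition of the mutant yeast at or above 50%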;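 also: temperature-sensitive mutant grown at 25 °C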
tim10-1 conf: tim10-1 yeast growth inhibition, confirmed. shares compounds with tim10-1 inh. S. cerevisiae tim10-1 ts strain growth, BacTiter-Glo, 24 h. inhibition, % at 20 µM. 7,400 tested, 56% active. AID 463213;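 active = inhibition of yeast growth at or above a set limit in either of two repeat tests at 20 µM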;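 also: tim10-1 mutant grown at permissive 25 °C to find synthetic lethal compounds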
Numbers stand for hits. This is a sample that favours compounds with a hit; in the whole collection about 4.4% have one here.

CN(C(=S)NC1CCCCC1)C1(c2ccccc2Cl)CCCCC1=O (centres undefined) was read as tim10-1 inh 46.0, SUMO Mot1 rescue inactive, TIM10 inh inactive, PfHsp90 yeast 2 inactive, tim23-1 inh inactive and tim10-1 conf 35.0.
`O=C(NCCC1=CCCCC1)NC12CC3CC(CC(C3)C1)C2` gave tim10-1 inh 41, SUMO Mot1 rescue inactive, TIM10 inh inactive, PfHsp90 yeast 2 inactive, tim23-1 inh inactive and tim10-1 conf 32.
`O=Cc1ccc(C(=O)OCC(=O)NCCC2=CCCCC2)cc1` gave tim10-1 inh inactive, SUMO Mot1 rescue inactive, TIM10 inh inactive and tim23-1 inh inactive.
Screening O=C(C1CCN(S(=O)(=O)c2cccc3nsnc23)CC1)N1CCc2ccccc21 returned tim10-1 inh inactive, SUMO Mot1 rescue inactive, TIM10 inh inactive, PfHsp90 yeast 2 inactive and tim23-1 inh inactive.
For O=C(NC(=S)NCCN1CCOCC1)c1ccc(Cl)cc1Cl the results were tim10-1 inh inactive, SUMO Mot1 rescue inactive, TIM10 inh inactive, PfHsp90 yeast 2 inactive and tim23-1 inh inactive.
`O=C(Nc1ccccc1N1CCCCC1)c1cccc([N+](=O)[O-])c1` gave tim10-1 inh inactive, SUMO Mot1 rescue inactive, TIM10 inh inactive, PfHsp90 yeast 2 inactive and tim23-1 inh inactive.
Screening CCOc1ccc(C(C)C)cc1S(=O)(=O)n1ccnc1C returned tim10-1 inh 41, SUMO Mot1 rescue inactive, TIM10 inh inactive, PfHsp90 yeast 2 inactive, tim23-1 inh inactive and tim10-1 conf inactive.
`COc1ccc(/C=C2\SC(=O)N(CC(=O)NN3CCN(C)CC3)C2=O)cc1OC` gave tim10-1 inh inactive, SUMO Mot1 rescue inactive, TIM10 inh inactive, PfHsp90 yeast 2 inactive and tim23-1 inh inactive.
`Cc1cc(-c2nnc(SCC(=O)Nc3ccc(C(F)(F)F)cc3)n2C)no1` gave tim10-1 inh inactive, SUMO Mot1 rescue inactive, TIM10 inh inactive, PfHsp90 yeast 2 inactive and tim23-1 inh inactive.
Screening CCN(CC(=O)Nc1ccc(NC(C)=O)cc1)C(=O)c1cc(CN2C(=O)c3ccccc3C2=O)ccc1OC returned tim10-1 inh inactive, SUMO Mot1 rescue inactive, TIM10 inh inactive and tim23-1 inh inactive.
CCN(C1CCCCC1)S(=O)(=O)c1cc(C)ccc1OC was read as tim10-1 inh 43, SUMO Mot1 rescue inactive, TIM10 inh inactive, PfHsp90 yeast 2 inactive, tim23-1 inh inactive and tim10-1 conf inactive.
Screening Cc1ccc(S(=O)(=O)Nc2ccc(Nc3ccccc3)cc2)cc1 returned tim10-1 inh 43, SUMO Mot1 rescue inactive, TIM10 inh inactive, PfHsp90 yeast 2 inactive, tim23-1 inh inactive and tim10-1 conf inactive.
Clc1ccc(-c2nn3c(C4COc5ccccc5O4)nnc3s2)cc1 (centres undefined) was read as tim10-1 inh 55.7, TIM10 inh inactive, tim23-1 inh inactive and tim10-1 conf 37.7.
`Cc1ccccc1NC(=S)NCc1ccc2c(c1)cc(C)n2C` gave tim10-1 inh 42.6, SUMO Mot1 rescue inactive, TIM10 inh inactive, PfHsp90 yeast 2 inactive, tim23-1 inh inactive and tim10-1 conf inactive.
CSCCC(NC(=O)c1ccc(Cl)cc1Cl)C(=O)NCc1ccncc1 (centres undefined) was read as tim10-1 inh inactive, SUMO Mot1 rescue inactive, TIM10 inh inactive, PfHsp90 yeast 2 inactive and tim23-1 inh inactive.
`Cc1ccc(-c2nn3c(C)nnc3c3ccccc23)cc1S(=O)(=O)NCCO` gave tim10-1 inh inactive, SUMO Mot1 rescue inactive, TIM10 inh inactive, PfHsp90 yeast 2 inactive and tim23-1 inh inactive.
For COc1cccc(C(=O)N2N=C(c3cccc(OC)c3)CC2(O)C(F)(F)F)c1 (centres undefined) the results were tim10-1 inh 40, SUMO Mot1 rescue inactive, TIM10 inh inactive, PfHsp90 yeast 2 inactive, tim23-1 inh inactive and tim10-1 conf inactive.
For Cc1cc(N2CCN(c3ccccc3Cl)CC2)n2cc(-c3ccccc3)nc2n1 the results were tim10-1 inh 42, SUMO Mot1 rescue inactive, TIM10 inh inactive, PfHsp90 yeast 2 inactive, tim23-1 inh inactive and tim10-1 conf 49.
COc1ccccc1N1CCN(C(=O)c2ccc(CSc3ccccc3)cc2)CC1 was read as tim10-1 inh 40, SUMO Mot1 rescue inactive, TIM10 inh inactive, PfHsp90 yeast 2 inactive, tim23-1 inh inactive and tim10-1 conf 40.
For C/C(=N\NC(=S)NC(C)C)c1ccc(-n2ccnc2)cc1 the results were tim10-1 inh 42.8, SUMO Mot1 rescue inactive, TIM10 inh inactive, tim23-1 inh inactive and tim10-1 conf inactive.
For O=C(Nc1ccccc1C(=O)N1CCN(Cc2ccccc2)CC1)c1ccc(F)cc1 the results were tim10-1 inh inactive, SUMO Mot1 rescue inactive, TIM10 inh inactive, PfHsp90 yeast 2 inactive and tim23-1 inh inactive.
CC1CCCN(C(=S)SCC(=O)O)C1 (centres undefined) was read as tim10-1 inh inactive, SUMO Mot1 rescue inactive, TIM10 inh inactive, PfHsp90 yeast 2 inactive and tim23-1 inh inactive.
`C/C(=N\NC(=S)Nc1cccc(C)c1)c1cc2ccccc2o1` gave tim10-1 inh 47, SUMO Mot1 rescue inactive, TIM10 inh inactive, PfHsp90 yeast 2 inactive, tim23-1 inh inactive and tim10-1 conf 39.
Screening O=C(c1ccccc1)c1c[nH]cc1-c1ccccc1 returned tim10-1 inh inactive, SUMO Mot1 rescue inactive, TIM10 inh inactive, PfHsp90 yeast 2 inactive and tim23-1 inh inactive.
COc1ccc(/C=N\NC(=O)c2ccccc2OC)cc1COc1ccccc1C was read as tim10-1 inh inactive, SUMO Mot1 rescue inactive, TIM10 inh inactive, PfHsp90 yeast 2 inactive and tim23-1 inh inactive.
`CCN(c1nc(C)cc(OC)n1)S(=O)(=O)c1ccccc1` gave tim10-1 inh 40, SUMO Mot1 rescue inactive, TIM10 inh inactive, PfHsp90 yeast 2 inactive, tim23-1 inh inactive and tim10-1 conf inactive.
For Cc1cc(C(=O)Cn2cnc3ccccc3c2=O)c(C)n1C1CC1 the results were tim10-1 inh inactive, SUMO Mot1 rescue inactive, TIM10 inh inactive, PfHsp90 yeast 2 inactive and tim23-1 inh inactive.
For O=C(CCc1ccc(Oc2cc([N+](=O)[O-])cc([N+](=O)[O-])c2)cc1)NC1CCCC1 the results were tim10-1 inh inactive, SUMO Mot1 rescue inactive, TIM10 inh inactive, PfHsp90 yeast 2 inactive and tim23-1 inh inactive.
COc1ccccc1C1CCN(C(=O)c2ccc(C(C)(C)C)cc2)CC1 was read as tim10-1 inh 41, SUMO Mot1 rescue inactive, TIM10 inh inactive, PfHsp90 yeast 2 inactive, tim23-1 inh inactive and tim10-1 conf 33.
`CN(C)CCCN(C(=O)c1ccc(S(=O)(=O)N2CCc3ccccc3C2)cc1)c1nc2c(F)cc(F)cc2s1` gave tim10-1 inh 42, SUMO Mot1 rescue inactive, TIM10 inh inactive, PfHsp90 yeast 2 inactive, tim23-1 inh inactive and tim10-1 conf 35.
For O=C1CC[C@@]23CCCN2C(=O)CCCC3C1 (some centres undefined) the results were tim10-1 inh inactive, TIM10 inh inactive, PfHsp90 yeast 2 inactive and tim23-1 inh inactive.
CC(/C=C\c1cccnc1)=C/C(=O)O was read as tim10-1 inh inactive, SUMO Mot1 rescue inactive, TIM10 inh inactive, PfHsp90 yeast 2 inactive and tim23-1 inh inactive.
